Most compounds without a hit are left out; they make up all but 3.7% or so of the library.
PI5P4K alpha inh: qHTS for Inhibitors of phosphatidylinositol 5-phosphate 4-kinase (PI5P4K) | max response, % | 1.2% of 330,000 active | Phosphatidylinositol 5-phosphate 4-kinase type-2 alpha (Homo sapiens), P48426 | PI5P4Kalpha enzyme, ADP-Glo luminescence, 60 min; hits give low values; active means max response of -50% or lower; inconclusive means between -30% and -50%; inactive means -30% or higher; further: value at the top dose of about 77 µM; on the % scale 0 is the no-effect control and ±100 the full control effect
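Compounds were pin-transferred onto PI5P4Kalpha and substrate in HEPES pH 7.4 buffer with EGTA, CHAPS and 5% DMSO. ATP (5 microM final) started the reaction, which ran 60 minutes at room temperature before ADP-Glo detection.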
WRN inhibitor: qHTS for Inhibitors of WRN Helicase | Potency, µM (doses to about 114 µM), for the others: top-dose activity change, negative = inhibition, hits mostly inhibitors | 0.46% of 360,000 active | WRN helicase unwinding, fluorescent forked duplex, kinetic; further: potency means the concentration at half of the fitted maximal effect; on the % scale 0 is the no-effect control and ±100 the full control effect; nearly all actives have a fitted effect of over 55% in size
Target sequence (Q14191 whole entry, looked up): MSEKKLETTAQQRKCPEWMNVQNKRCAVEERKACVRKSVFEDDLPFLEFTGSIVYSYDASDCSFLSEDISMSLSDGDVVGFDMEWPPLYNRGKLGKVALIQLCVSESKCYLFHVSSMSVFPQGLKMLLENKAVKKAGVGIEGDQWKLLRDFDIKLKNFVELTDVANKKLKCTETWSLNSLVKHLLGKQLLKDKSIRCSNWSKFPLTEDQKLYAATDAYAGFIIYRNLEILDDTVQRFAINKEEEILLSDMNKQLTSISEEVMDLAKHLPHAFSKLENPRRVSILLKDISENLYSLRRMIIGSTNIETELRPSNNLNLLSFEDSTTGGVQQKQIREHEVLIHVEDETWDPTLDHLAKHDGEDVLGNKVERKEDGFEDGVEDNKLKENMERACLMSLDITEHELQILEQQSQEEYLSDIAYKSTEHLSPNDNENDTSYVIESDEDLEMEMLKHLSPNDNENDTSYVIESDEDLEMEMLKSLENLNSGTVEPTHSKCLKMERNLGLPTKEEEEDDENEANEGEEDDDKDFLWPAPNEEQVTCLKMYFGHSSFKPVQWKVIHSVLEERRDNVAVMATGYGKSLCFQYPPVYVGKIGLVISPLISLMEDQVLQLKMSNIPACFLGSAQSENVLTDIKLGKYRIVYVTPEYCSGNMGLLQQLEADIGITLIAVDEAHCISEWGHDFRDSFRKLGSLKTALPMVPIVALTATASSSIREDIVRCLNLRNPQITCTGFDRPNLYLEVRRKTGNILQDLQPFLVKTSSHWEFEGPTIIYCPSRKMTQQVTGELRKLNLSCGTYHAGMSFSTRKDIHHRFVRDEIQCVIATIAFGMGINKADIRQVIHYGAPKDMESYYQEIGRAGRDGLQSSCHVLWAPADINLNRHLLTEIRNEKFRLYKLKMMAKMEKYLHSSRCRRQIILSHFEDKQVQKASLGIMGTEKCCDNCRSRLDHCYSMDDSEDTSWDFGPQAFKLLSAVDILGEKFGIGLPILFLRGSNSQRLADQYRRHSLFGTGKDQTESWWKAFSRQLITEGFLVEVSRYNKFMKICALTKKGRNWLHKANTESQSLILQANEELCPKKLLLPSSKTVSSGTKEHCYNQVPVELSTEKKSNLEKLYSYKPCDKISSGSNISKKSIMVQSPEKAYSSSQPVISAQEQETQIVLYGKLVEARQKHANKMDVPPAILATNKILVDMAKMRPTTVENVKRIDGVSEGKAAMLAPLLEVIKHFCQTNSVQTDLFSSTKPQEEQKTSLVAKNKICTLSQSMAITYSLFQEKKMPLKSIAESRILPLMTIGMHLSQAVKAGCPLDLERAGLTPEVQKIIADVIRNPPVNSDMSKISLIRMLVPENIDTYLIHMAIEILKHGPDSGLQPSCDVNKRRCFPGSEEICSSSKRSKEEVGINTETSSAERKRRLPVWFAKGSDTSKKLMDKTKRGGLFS
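Enzyme (20 nM final) and test compound sit together 15 min at room temperature before substrate addition. Substrate is a single-forked duplex oligonucleotide (100 nM) labelled with fluorophore and quencher, with 2 mM ATP; helicase unwinding raises red fluorescence, read kinetically.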
PLK1 PBD block: qHTS for Inhibitors of PLK1-PDB (polo-like kinase 1 - polo-box domain): Primary Screen; Potency, µM, for inactives: max response, negative = inhibition, hits mostly inhibitors; 2.8% of 360,000 active; Plk1 PBD binding of FITC phosphopeptide, fluorescence polarization; AID 720504, 2013; Serine/threonine-protein kinase PLK1 (Homo sapiens), P53350; further: potency means the concentration at half of the fitted maximal effect; series mostly up to about 57 µM; on the % scale 0 is the no-effect control and ±100 the full control effect; nearly all actives have a fitted effect of over 65% in size
VDR inhibitor: Inhibitors of the vitamin D receptor (VDR): qHTS; Vitamin D3 receptor (Homo sapiens), P11473; VDR-SRC2-3 peptide fluorescence polarization, 2 h; Potency, µM, for inactives: max response, negative = inhibition, most hits filed as inhibitors; 0.93% of 400,000 active; AID 504847, 2011; further: potency means the concentration at half of the fitted maximal effect; on the % scale 0 is the no-effect control and ±100 the full control effect
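Compounds are added to VDR with labelled SRC2-3 coactivator peptide and held 2 h at room temperature. Inhibition of the VDR–peptide interaction is then read as a change in fluorescence polarization.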
TCR act: Activators of T cell receptors: qHTS campaign; AID 504894, 2011; 330,000 tested, under 10 active; primary human leukocytes, anti-CD3, IL-2 HTRF, 48 h; Potency, µM (doses to about 9.22 µM), inactives show at the highest dose activation of IL-2 secretion, usual class: activators; further: % of control where 0% means no effect
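Human primary leukocytes + a-CD3 beads + cpd, 48 hr; IL-2 in supernatant by HTRF (ex 320nm / em 665nm). No co-stimulatory signal supplied.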
FEN1 inh: qHTS Assay for the Inhibitors of Human Flap endonuclease 1 (FEN1). P39748. Recombinant FEN1 flap cleavage, fluorescence, 15 min. Potency, µM (titrated, usually from 114 µM), for the others: top-dose activity change, negative = inhibition, actives largely listed as inhibitors. 0.35% of 390,000 active. AID 588795, 2011; further: potency means the concentration at half of the fitted maximal effect; on the % scale 0 is the no-effect control and ±100 the full control effect; nearly all actives have a fitted effect of over 65% in size
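Quantitative HTS format: each compound was titrated, incubated with 10 nM nuclease for 15 min at room temperature, then challenged with flap substrate at 50 nM final. Signal change over 15 min gave concentration–effect curves.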
VDR inh confirm: qHTS for Inhibitors of the vitamin D receptor (VDR): Hit Validation in Primary Screen. shares compounds with VDR inhibitor. VDR-coactivator inhibition assay, qHTS confirmation. Potency, µM, most hits filed as inhibitors. 89% of 840 active. AID 602199, 2012; further: potency means the concentration at half of the fitted maximal effect
VDR FP fluor: qHTS for Inhibitors of the vitamin D receptor (VDR): Hit Validation using a Fluorescein Assay; shares compounds with VDR inhibitor; VDR-coactivator binding, fluorescein fluorescence polarization; Potency, µM (doses to about 57.1 µM), without a hit: at the highest dose activity change, negative = inhibition, usual class: inhibitors; 48% of 840 active; AID 602200, 2012; further: potency means the concentration at half of the fitted maximal effect
VDR bla reporter: qHTS for Inhibitors of the vitamin D receptor (VDR): Hit Validation using a Beta-Lactamase Assay | shares compounds with VDR inhibitor | VDR beta-lactamase reporter cells, FRET ratio; cells co-treated with VDR agonist LG190178 | Potency, µM (doses to about 46.1 µM), without a hit: top-dose activity change, negative = inhibition, most hits filed as inhibitors | 23% of 840 active | AID 602202, 2012; further: potency means the concentration at half of the fitted maximal effect; on the % scale 0 is the no-effect control and ±100 the full control effect
VDR viability: qHTS for Inhibitors of the vitamin D receptor (VDR): Hit Validation using a Cytotoxicity Assay | cytotoxicity counter-screen, cell viability, qHTS | shares compounds with VDR inhibitor | Potency, µM (doses to about 48.3 µM), for inactives: at the top dose activity change, negative = cytotoxicity, actives largely listed as cytotoxic | 18% of 840 active;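 further: potency means the concentration at half of the fitted maximal effect; plate controls were DMSO for no effect and high-concentration cycloheximide for full effect; nearly all actives have a fitted effect of over 75% in size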
Starred values were filed as active, the others as inactive; ? = inconclusive; / = not tested or not shown; [ ] = dose if it differs, or a comment. Unless noted, the call rests on the fitted dose curve; in most records, active means well fitted curve in the direction sought with a large enough effect; inconclusive means small, poorly fitted or top-dose-only effect, or another doubt; inactive means no such curve, though single readings can be large; an effect the other way counts as inactive or inconclusive.

SMILES | PI5P4K alpha inh | WRN inhibitor | PLK1 PBD block | VDR inhibitor | TCR act | FEN1 inh | VDR inh confirm | VDR FP fluor | VDR bla reporter | VDR viability
CCN(CC)C(=O)CSc1nc2c(sc(=S)n2-c2ccccc2)c(=O)n1Cc1ccco1 | / | -36% | 24µM* | 40µM* | 1% | 0% | / | / | / | /
CCOC(=O)N1C(=O)[C@](CC)(c2ccccc2)N1C(=O)OCC | -3 | 5% | 17µM* | 79µM* | -8% | 1% | ? | ? | 21% | -5%
COC(=O)c1c(NC(=O)Cc2coc3cc(C)ccc23)sc2c1CCC2 | / | / | / | 14% | / | 0% | / | / | / | /
CCOC(=O)/C(=C\c1cccc(O)c1)c1nc2sc(C)c(C)c2c(=O)[nH]1 | ? | ? | 4.7µM* | 45µM* | 1% | -6% | 3.4* | ? | 21µM* | ?
COc1cc(OC)c(/C=C/c2nccc3ccccc23)c(OC)c1 | / | / | / | / | / | 4µM* | 8.9* | 1.6µM* | 21µM* | ?
CCOC(=O)c1c(C)oc2nc(C)nc(N3CCN(c4ccccc4F)CC3)c12 | / | / | / | -1% | / | -11% | / | / | / | /
Cc1cc(C)cc(C(=O)OCC(=O)Nc2cccc(S(=O)(=O)NC3=NCCCCC3)c2)c1 | 8 | 9% | -7% | -19% | -3%[46.1 µM] | -7% | / | / | / | /
C=CC(=O)N1C/C(=C/c2ccc(F)cc2)C(=O)/C(=C\c2ccc(F)cc2)C1 | -22 | 40µM* | ? | 10µM* | 2% | -18% | / | / | / | /
COC(=O)[C@H](C)NC(=O)c1cc2c(cn1)[nH]c1ccccc12 | ? | ? | 1.3µM* | 22µM* | 4% | ? | 3.4* | ? | 17% | -11%
COc1c(O)cc(O)cc1O | / | / | / | 5% | / | / | / | / | / | /
CCN1C/C(=C/c2cccc([N+](=O)[O-])c2)C(=O)/C(=C/c2cccc([N+](=O)[O-])c2)C1 | 4 | 2% | -22% | 10µM* | 0%[46.1 µM] | 0% | 3.4* | ? | 2.1µM* | ?
CCC(C)NC(=O)C1CCC(CNS(=O)(=O)c2ccccc2)CC1 (stereo unspecified) | -1 | -2% | -3% | 13% | 4% | 9% | / | / | / | /
C=C1C=C(C(F)F)n2ncc(C(=O)Nc3ccc(N(CC)CC)cc3)c2N1 | / | / | / | / | / | -3% | / | / | / | /
Cc1ccc(NC(=O)CCn2nc(C)c(S(=O)(=O)N3CCCCC3)c2C)cc1Cl | / | / | / | 8% | / | -1% | / | / | / | /
Nc1ncnc2c1ncn2[C@@H]1O[C@H](CNCc2ccc(-c3cc(C(F)(F)F)ccc3Cl)o2)[C@@H](O)[C@H]1O | 3 | -2% | -11% | 28µM* | 2%[46.1 µM] | 4% | ? | ? | 11% | 14%
Cc1cc(C)cc(-n2c(SCC(=O)Nc3nnc(C)s3)nc3c([nH]c4ccccc43)c2=O)c1 | / | / | / | -2% | / | 3% | / | / | / | /
CC(C)(C)Nc1oc(-c2ccccc2)nc1-c1ccccc1 | / | / | / | -4% | / | / | / | / | / | /
CCn1c(CSc2nc3ccccc3s2)n[nH]c1=S | / | 2% | -14% | 10% | -4% | 5% | / | / | / | /
[O-]/[N+](=C\c1ccccc1)c1ccc(Br)cc1 | -6 | 8% | 15µM* | 25µM* | -21% | ? | 3.8* | ? | 7% | 8%
Cc1[nH]n(-c2ncc(-c3ccccc3)s2)c(=O)c1C(c1ccc(Br)cc1)C(C#N)C#N (stereo unspecified) | -70* | ? | 2.7µM* | 35µM* | -9% | ? | 7.5* | ? | ? | -18%
COC(=O)c1ccc(NC(=O)c2nc(S(=O)(=O)Cc3cccc(C)c3)ncc2Cl)cc1 | -8 | ? | ? | 20µM* | 0% | 6% | 6* | ? | 15µM* | 12µM*
Cc1oc2c(c1C(=O)c1ccccc1)C(=O)C(=O)c1ccccc1-2 | -10 | ? | ? | ? | 7% | -7% | 2.5* | 3.2µM* | 21µM* | 3.4µM*
COc1ccc(N2CCN(C(c3ccc(C)cc3)c3nnnn3C(C)(C)C)CC2)cc1 (stereo unspecified) | / | / | / | -11% | / | 4% | / | / | / | /
CCOC(=O)CS(=O)(=O)c1nc(-c2ccccc2)cc(C(F)(F)F)n1 | 0 | 56µM* | 11µM* | 20µM* | 4% | -5% | 7.5* | ? | ? | ?
CC[C@H](C)[C@H](NC(=O)[C@H](Cc1ccccc1)NC(=O)[C@H](C)NC(=O)[C@H](CC(=O)O)NC(=O)[C@H](CCCCN)NC(=O)[C@H](CO)NC(=O)[C@@H]1CCCN1C(=O)[C@@H]1CCC(=O)N1)C(=O)NCC(=O)N[C@@H](CC(C)C)C(=O)N[C@@H](CCSC)C(N)=O | / | / | / | 8% | / | / | / | / | / | /
CN1C(=O)N(C)C2(c3ccccc3)NC(=O)NC12c1ccccc1 (stereo unspecified) | 11 | -20% | -12% | 17% | -3% | -1% | / | / | / | /
CC1(C)CC(=O)C(C(c2ccc(Br)cc2)C2C(=O)CC(C)(C)CC2=O)C(=O)C1 | 3 | 8% | 19µM* | 25µM* | 7% | -6% | 30* | 18µM* | 24% | 9%
CCc1ccc(/C=C(/C#N)c2nc(-c3ccc(C)cc3)cs2)cc1 | / | / | / | -16% | / | 8% | / | / | / | /
COc1cc(C2C(C(=O)Nc3ccccc3C)=C(C)Nc3nc(SCc4cc(C)ccc4C)nn32)ccc1O (stereo unspecified) | / | / | / | 8% | / | 7% | / | / | / | /
CCOC(=O)c1sc(NC(=O)c2ccncc2)c(C#N)c1C | ? | -35% | 3.8µM* | 45µM* | 4% | 2% | 3.8* | ? | 5% | ?
